# Test results from PubChem BioAssay (NCI).
# This is part of a sample that, as a whole, favours compounds with a hit. Of some 79,000 tested, about 15% had one in any assay. Unmarked numbers belong to inactive results. Calls of active or inactive are those of the source. Cut-off read from the data, not from the text of the source: active = growth inhibition above about 70%; inactive = the rest.
# What was measured:
# [1] = NCI Yeast Anticancer Drug Screen. Data for the rad52 strain (AID 147);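 note: 0% = growth of vehicle-treated control cultures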; conditions: S. cerevisiae rad52 mutant growth inhibition, active compounds read high
# Summary of the method: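 Measured: yeast growth inhibition. System: strain with a defined DNA damage repair alteration. Reference: vehicle-treated control cultures.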
# [2] = NCI Yeast Anticancer Drug Screen. Data for the wt1 strain (AID 149);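 note: 0% = growth of vehicle-treated wt1 cultures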; conditions: S. cerevisiae wt1 strain (SPY 50644) growth inhibition, active compounds read high
# Summary of the method: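 Readout: yeast growth inhibition, normalised to vehicle controls, in the wt1 strain exposed to test compounds.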
# [3] = NCI Yeast Anticancer Drug Screen. Data for the rad50EPP+ strain (AID 151);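 note: 0% = growth of vehicle-treated control cultures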; conditions: S. cerevisiae rad50 mutant strain, active compounds read high
# Summary of the method: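 One strain with a rad50 alteration (rad50EPP+) was compound-treated, its growth then compared to that of vehicle controls.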
# [4] = NCI Yeast Anticancer Drug Screen. Data for the mgt1 strain (AID 153); conditions: S. cerevisiae mgt1 mutant growth inhibition, active compounds read high
# Summary of the method: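 After exposure of the mgt1 yeast mutant to compound, growth was measured and reported as inhibition compared with vehicle controls.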
# [5] = NCI Yeast Anticancer Drug Screen. Data for the rad50 strain (AID 155);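 note: 0% = growth of vehicle-only cultures of the same strain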; conditions: S. cerevisiae rad50 strain growth inhibition, active compounds read high
# Summary of the method: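 Compounds were tested on a yeast strain with an engineered DNA damage repair alteration; the reported value is growth inhibition normalised to vehicle treatment.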
# [6] = NCI Yeast Anticancer Drug Screen. Data for the mec2-1 strain (AID 157); conditions: S. cerevisiae mec2-1 strain, active compounds read high
# Summary of the method: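 Test agents were screened against the mec2-1 yeast strain, with defined DNA repair or cell cycle alteration. Growth was scored as inhibition against vehicle-only controls.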
# [7] = NCI Yeast Anticancer Drug Screen. Data for the rad14 strain (AID 159);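 note: 0% = growth of vehicle-treated control cultures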; conditions: S. cerevisiae rad14 strain growth inhibition, active compounds read high
# Summary of the method: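 Compound-treated yeast with a defined DNA-repair lesion; growth inhibition normalised to vehicle-treated cultures.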
# [8] = NCI Yeast Anticancer Drug Screen. Data for the sgs1 mgt1 strain (AID 161);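 note: 0% = growth of cultures given vehicle only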; conditions: S. cerevisiae sgs1 mgt1 strain, active compounds read high
# Summary of the method: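 Mutant yeast exposed to compound; growth scored against vehicle-only wells.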
# [9] = NCI Yeast Anticancer Drug Screen. Data for the CLN2oe strain (AID 163);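 note: 0% = growth of vehicle-only control cultures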; conditions: S. cerevisiae CLN2oe strain, active compounds read high
# Summary of the method: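 Here, growth inhibition in a cell-cycle-altered yeast strain after compound exposure was quantified against vehicle control growth.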
# [10] = NCI Yeast Anticancer Drug Screen. Data for the cln2 rad14 strain (AID 165);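 note: 0% = growth equal to vehicle treated cultures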; conditions: S. cerevisiae cln2 rad14 strain, active compounds read high
# Summary of the method: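 Growth of compound-exposed yeast (cln2 rad14 genotype) measured and expressed as inhibition relative to vehicle.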
# [11] = NCI Yeast Anticancer Drug Screen. Data for the bub3 strain (AID 167); conditions: S. cerevisiae bub3 mutant strain, active compounds read high
# Summary of the method: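 Growth of a checkpoint-deficient yeast mutant is measured after compound exposure. Values represent inhibition relative to vehicle.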
# [12] = NCI Yeast Anticancer Drug Screen. Data for the wt2 strain (AID 169);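 note: 0% = growth of vehicle-treated yeast cultures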; conditions: S. cerevisiae wt2 strain growth inhibition, active compounds read high
# Summary of the method: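 Genetically defined yeast strains from a DNA-repair/cell-cycle panel were used. Compound-exposed yeast growth was measured, and the inhibition was calculated relative to vehicle treatment.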
# [13] = NCI Yeast Anticancer Drug Screen. Data for the mlh1 strain (AID 171);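 note: 0% = growth of vehicle-treated control cultures of the same strain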; conditions: S. cerevisiae mlh1 strain growth inhibition, active compounds read high
# Summary of the method: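 Here the genetically defined yeast mutant is grown with each compound, and the extent to which its growth falls below that of vehicle-exposed cells is reported.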
# [14] = NCI Yeast Anticancer Drug Screen. Data for the sgs1 strain (AID 173);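 note: 0% = growth of vehicle-only control cultures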; conditions: S. cerevisiae sgs1 mutant, active compounds read high
# Summary of the method: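 Relative growth inhibition, referenced to vehicle, was determined in a yeast strain with a defined alteration affecting DNA damage repair or cell cycle control after compound exposure.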
# [15] = NCI Yeast Anticancer Drug Screen. Data for the mlh1 rad18 strain (AID 175); conditions: S. cerevisiae mlh1 rad18 strain growth inhibition, active compounds read high
# Summary of the method: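 In this whole-cell yeast screen, a strain with altered DNA damage repair is challenged with compound, and its growth is measured against matched vehicle-treated controls.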
# [16] = NCI Yeast Anticancer Drug Screen. Data for the rad18 strain (AID 177); conditions: S. cerevisiae rad18 mutant growth inhibition, active compounds read high
# Summary of the method: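 Screen uses a yeast strain with a defined lesion in DNA damage repair; compound effect is read as loss of growth compared to untreated vehicle cultures.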
# [17] = at 5.0 µM (retest, dose inferred, filed as 0.5)
# [18] = at 50.0 µM (retest, dose inferred, filed as 5.0)
compound,measurement,setting,value
CC1=C(C)Cc2c(O)ccc(O)c2C1,growth inhibition,[1]; at 1.2 µM,1%
same,growth inhibition,[1]; at 3.7 µM,12%
same,growth inhibition,[1]; at 11.0 µM,25%
same,growth inhibition,[1]; at 33.0 µM,20%
same,growth inhibition,[1]; at 100.0 µM,61%
same,growth inhibition,[2]; at 1.2 µM,-1%
same,growth inhibition,[2]; at 3.7 µM,-3%
same,growth inhibition,[2]; at 11.0 µM,-3%
same,growth inhibition,[2]; at 33.0 µM,-3%
same,growth inhibition,[2]; at 100.0 µM,-20%
same,growth inhibition,[3]; at 1.2 µM,20%
same,growth inhibition,[3]; at 3.7 µM,46%
same,growth inhibition,[3]; at 11.0 µM,67%
same,growth inhibition,[3]; at 33.0 µM,43%
same,growth inhibition,[3]; at 100.0 µM,58%
same,growth inhibition,[4]; at 1.2 µM,-2%
same,growth inhibition,[4]; at 3.7 µM,2%
same,growth inhibition,[4]; at 11.0 µM,6%
same,growth inhibition,[4]; at 33.0 µM,-1%
same,growth inhibition,[4]; at 100.0 µM,29%
same,growth inhibition,[5]; at 1.2 µM,1%
same,growth inhibition,[5]; at 3.7 µM,17%
same,growth inhibition,[5]; [17],-9%
same,growth inhibition,[5]; at 11.0 µM,38%
same,growth inhibition,[5]; at 33.0 µM,33%
same,growth inhibition,[5]; [18],99% (active)
same,growth inhibition,[5]; at 50.0 µM,94.5% (active)
same,growth inhibition,[5]; at 100.0 µM,93% (active)
same,growth inhibition,[6]; at 1.2 µM,-3%
same,growth inhibition,[6]; at 3.7 µM,-3%
same,growth inhibition,[6]; [17],30%
same,growth inhibition,[6]; at 11.0 µM,-3%
same,growth inhibition,[6]; at 33.0 µM,-4%
same,growth inhibition,[6]; [18],99% (active)
same,growth inhibition,[6]; at 50.0 µM,45.8%
same,growth inhibition,[6]; at 100.0 µM,20%
same,growth inhibition,[7]; at 1.2 µM,2%
same,growth inhibition,[7]; at 3.7 µM,9%
same,growth inhibition,[7]; at 11.0 µM,18%
same,growth inhibition,[7]; at 33.0 µM,13%
same,growth inhibition,[7]; at 100.0 µM,47%
same,growth inhibition,[8]; [17],5%
same,growth inhibition,[8]; [18],98% (active)
same,growth inhibition,[8]; at 50.0 µM,33.8%
same,growth inhibition,[9]; at 1.2 µM,-10%
same,growth inhibition,[9]; at 3.7 µM,-8%
same,growth inhibition,[9]; at 11.0 µM,-7%
same,growth inhibition,[9]; at 33.0 µM,-11%
same,growth inhibition,[9]; at 100.0 µM,33%
same,growth inhibition,[10]; [17],31%
same,growth inhibition,[10]; [18],98% (active)
same,growth inhibition,[10]; at 50.0 µM,48.9%
same,growth inhibition,[11]; at 1.2 µM,-3%
same,growth inhibition,[11]; at 3.7 µM,-5%
same,growth inhibition,[11]; [17],94% (active)
same,growth inhibition,[11]; at 11.0 µM,-4%
same,growth inhibition,[11]; at 33.0 µM,3%
same,growth inhibition,[11]; [18],99% (active)
same,growth inhibition,[11]; at 50.0 µM,83% (active)
same,growth inhibition,[11]; at 100.0 µM,63%
same,growth inhibition,[12]; at 1.2 µM,-12%
same,growth inhibition,[12]; at 3.7 µM,-6%
same,growth inhibition,[12]; at 11.0 µM,-4%
same,growth inhibition,[12]; at 33.0 µM,3%
same,growth inhibition,[12]; at 100.0 µM,-4%
same,growth inhibition,[13]; at 1.2 µM,-1%
same,growth inhibition,[13]; at 3.7 µM,5%
same,growth inhibition,[13]; at 11.0 µM,12%
same,growth inhibition,[13]; at 33.0 µM,6%
same,growth inhibition,[13]; at 100.0 µM,44%
same,growth inhibition,[14]; at 1.2 µM,-21%
same,growth inhibition,[14]; at 3.7 µM,-5%
same,growth inhibition,[14]; at 11.0 µM,-9%
same,growth inhibition,[14]; at 33.0 µM,7%
same,growth inhibition,[14]; at 100.0 µM,67%
same,growth inhibition,[15]; [17],52%
same,growth inhibition,[15]; [18],99% (active)
same,growth inhibition,[15]; at 50.0 µM,93.2% (active)
same,growth inhibition,[16]; at 1.2 µM,0%
same,growth inhibition,[16]; at 3.7 µM,10%
same,growth inhibition,[16]; at 11.0 µM,18%
same,growth inhibition,[16]; at 33.0 µM,14%
same,growth inhibition,[16]; at 100.0 µM,93% (active)
CC(=O)ON1C(=O)c2cccc3cccc(c23)C1=O,growth inhibition,[1]; at 1.2 µM,13%
same,growth inhibition,[1]; at 3.7 µM,38%
same,growth inhibition,[1]; at 11.0 µM,91% (active)
same,growth inhibition,[1]; at 33.0 µM,97% (active)
same,growth inhibition,[1]; at 100.0 µM,98% (active)
same,growth inhibition,[2]; at 1.2 µM,6%
same,growth inhibition,[2]; at 3.7 µM,17%
same,growth inhibition,[2]; at 11.0 µM,76% (active)
same,growth inhibition,[2]; at 33.0 µM,96% (active)
same,growth inhibition,[2]; at 100.0 µM,97% (active)
same,growth inhibition,[3]; at 1.2 µM,-2%
same,growth inhibition,[3]; at 3.7 µM,0%
same,growth inhibition,[3]; at 11.0 µM,0%
same,growth inhibition,[3]; at 33.0 µM,9%
same,growth inhibition,[3]; at 100.0 µM,57%
same,growth inhibition,[4]; at 1.2 µM,8%
same,growth inhibition,[4]; at 3.7 µM,46%
same,growth inhibition,[4]; at 11.0 µM,95% (active)
same,growth inhibition,[4]; at 33.0 µM,97% (active)
same,growth inhibition,[4]; at 100.0 µM,98% (active)
same,growth inhibition,[5]; at 1.2 µM,18%
same,growth inhibition,[5]; at 3.7 µM,57%
same,growth inhibition,[5]; [17],51%
same,growth inhibition,[5]; at 11.0 µM,93% (active)
same,growth inhibition,[5]; at 33.0 µM,97% (active)
same,growth inhibition,[5]; [18],96% (active)
same,growth inhibition,[5]; at 50.0 µM,81.9% (active)
same,growth inhibition,[5]; at 100.0 µM,98% (active)
same,growth inhibition,[6]; at 1.2 µM,-4%
same,growth inhibition,[6]; at 3.7 µM,33%
same,growth inhibition,[6]; [17],-3%
same,growth inhibition,[6]; at 11.0 µM,95% (active)
same,growth inhibition,[6]; at 33.0 µM,98% (active)
same,growth inhibition,[6]; [18],97% (active)
same,growth inhibition,[6]; at 50.0 µM,87.8% (active)
same,growth inhibition,[6]; at 100.0 µM,98% (active)
same,growth inhibition,[7]; at 1.2 µM,51%
same,growth inhibition,[7]; at 3.7 µM,95% (active)
same,growth inhibition,[7]; at 11.0 µM,98% (active)
same,growth inhibition,[7]; at 33.0 µM,99% (active)
same,growth inhibition,[7]; at 100.0 µM,99% (active)
same,growth inhibition,[8]; [17],22%
same,growth inhibition,[8]; [18],92% (active)
same,growth inhibition,[8]; at 50.0 µM,90.7% (active)
same,growth inhibition,[9]; at 1.2 µM,8%
same,growth inhibition,[9]; at 3.7 µM,10%
same,growth inhibition,[9]; at 11.0 µM,11%
same,growth inhibition,[9]; at 33.0 µM,32%
same,growth inhibition,[9]; at 100.0 µM,77% (active)
same,growth inhibition,[10]; [17],23%
same,growth inhibition,[10]; [18],69%
same,growth inhibition,[10]; at 50.0 µM,29.4%
same,growth inhibition,[11]; at 1.2 µM,2%
same,growth inhibition,[11]; at 3.7 µM,10%
same,growth inhibition,[11]; [17],69%
same,growth inhibition,[11]; at 11.0 µM,24%
same,growth inhibition,[11]; at 33.0 µM,91% (active)
same,growth inhibition,[11]; [18],96% (active)
same,growth inhibition,[11]; at 50.0 µM,89.5% (active)
same,growth inhibition,[11]; at 100.0 µM,95% (active)
same,growth inhibition,[12]; at 1.2 µM,4%
same,growth inhibition,[12]; at 3.7 µM,2%
same,growth inhibition,[12]; at 11.0 µM,20%
same,growth inhibition,[12]; at 33.0 µM,95% (active)
same,growth inhibition,[12]; at 100.0 µM,99% (active)
same,growth inhibition,[13]; at 1.2 µM,61%
same,growth inhibition,[13]; at 3.7 µM,91% (active)
same,growth inhibition,[13]; at 11.0 µM,97% (active)
same,growth inhibition,[13]; at 33.0 µM,99% (active)
same,growth inhibition,[13]; at 100.0 µM,98% (active)
same,growth inhibition,[14]; at 1.2 µM,44%
same,growth inhibition,[14]; at 3.7 µM,91% (active)
same,growth inhibition,[14]; at 11.0 µM,97% (active)
same,growth inhibition,[14]; at 33.0 µM,98% (active)
same,growth inhibition,[14]; at 100.0 µM,98% (active)
same,growth inhibition,[15]; [17],44%
same,growth inhibition,[15]; [18],97% (active)
same,growth inhibition,[15]; at 50.0 µM,81.4% (active)
same,growth inhibition,[16]; at 1.2 µM,15%
same,growth inhibition,[16]; at 3.7 µM,29%
same,growth inhibition,[16]; at 11.0 µM,86% (active)
same,growth inhibition,[16]; at 33.0 µM,97% (active)
same,growth inhibition,[16]; at 100.0 µM,97% (active)
